About 2,800 (7.6%) of roughly 37,000 compounds were called active. Another 1% or so got no clear call; they are omitted. The entries come from a sample that favours actives as a whole. Unmarked numbers belong to inactive results. Rule as the data show it: active = inhibition above about 80%; inconclusive = no clear call, values can overlap the other calls; inactive = below that.

What is called inhibition is the change of the read-out against control, counted positive when it falls.

The test in a line: NOMO-1 AML cell viability reduction, primary screen, STK33 inhibitor project, CellTiter-Glo luminescence (AID 2330). As to conditions: NOMO-1 AML viability, 72 h, stronger effect = higher value, concentration not given here.
Take `Cc1noc(C)c1S(=O)(=O)Nc1cccc2c1O[C@H](CN(C)Cc1ccc(C(F)(F)F)cc1)[C@H](C)CN([C@@H](C)CO)C2=O`: the inhibition is 11.5%.
As to `Cc1ccc(S(=O)(=O)NCC(=O)N2CCN(c3ccccn3)CC2)cc1`, the inhibition was -2.49%.
For the molecule `C[C@H](CO)N1C[C@H](C)[C@H](CN(C)Cc2ccc(-c3ccccc3)cc2)Oc2ccc(NC(=O)Nc3ccc(F)cc3)cc2CC1=O`, the inhibition is 110% (active).
Regarding `Cc1ccc(S(=O)(=O)N(C)C[C@H]2Oc3ccc(NS(C)(=O)=O)cc3CC(=O)N([C@@H](C)CO)C[C@H]2C)cc1`, the inhibition was 1.2%.
The result for `C[C@@H]1CN([C@H](C)CO)C(=O)Cc2cc(NC(=O)c3ccncc3)ccc2O[C@H]1CN(C)S(=O)(=O)c1cccs1` reads 13.9%.
Turning to `C[C@H]1CN([C@@H](C)CO)C(=O)c2cccc(NS(C)(=O)=O)c2O[C@@H]1CN(C)C(=O)Nc1ccc(F)cc1`, the inhibition was -0.485%.
As to `O=C(Nc1ccc(C23CC4CC(CC(C4)C2)C3)cc1)c1cccs1`, the inhibition is 1.68%.
Turning to `COc1ccc(CN(C)C[C@H]2Oc3c(NC(=O)NC4CCCCC4)cccc3C(=O)N([C@@H](C)CO)C[C@@H]2C)cc1`, the inhibition was 48.8%.
As to `NC(=O)c1c(NC(=O)c2cnn3c(C(F)F)cc(-c4ccccc4)nc23)sc2c1CCCC2`, the inhibition is 112% (active).
With `C[C@@H]1CN([C@@H](C)CO)C(=O)Cc2cc(NC(=O)Cn3cnnn3)ccc2O[C@@H]1CN(C)S(=O)(=O)c1cn(C)cn1`, the inhibition is -10.4%.
On to `C[C@H](CO)N1C[C@H](C)[C@H](CN(C)S(=O)(=O)c2cccs2)Oc2ccc(NS(=O)(=O)c3ccc(Cl)cc3)cc2CC1=O`, for which the inhibition was 12.4%.
Turning to `C[C@@H]1CN([C@H](C)CO)C(=O)c2cccc(NC(=O)c3cnccn3)c2O[C@@H]1CN(C)Cc1ccc(C(=O)Nc2ccccc2N)cc1`, the inhibition was 126% (active).
For the molecule `O=C(CC(C(=O)O)N1CCNCC1)Nc1cccc(Cl)c1` (stereo not drawn), the inhibition was 9.13%.
Regarding `COC(=O)c1cc(NC(=O)Cc2ccccc2[N+](=O)[O-])ccc1Cl`, the inhibition was 62.9%.
In the case of `COC(=O)c1ccccc1NC(=O)CSc1n[nH]c(-c2ccncc2)n1`, the inhibition is 19.3%.
Regarding `C[C@H](CO)N1C[C@H](C)[C@H](CN(C)Cc2ccc(C(=O)Nc3ccccc3N)cc2)Oc2ccc(NS(C)(=O)=O)cc2C1=O`, the inhibition is 50.3%.
As for `C[C@@H]1CN([C@H](C)CO)C(=O)c2cccc(NS(=O)(=O)c3ccc(Cl)cc3)c2O[C@@H]1CN(C)CC1CC1`, the figure is 0.793%.
As for `COC(=O)c1ccccc1NC(=O)CN(c1ccc2c(c1)OCCO2)S(C)(=O)=O`, the figure is -1.24%; as for `C[C@H]1CN([C@@H](C)CO)C(=O)c2cccc(NC(=O)NC3CCCCC3)c2O[C@H]1CN(C)CC1CCCCC1`, 15.4%; as for `C[C@H]1CN([C@@H](C)CO)C(=O)c2cc(NC(=O)Nc3ccc4c(c3)OCO4)ccc2O[C@@H]1CN(C)Cc1ccc(Oc2ccccc2)cc1`, 102% (active).
As for `C[C@@H]1CN([C@@H](C)CO)C(=O)c2cc(NC(=O)Nc3cccc4ccccc34)ccc2O[C@H]1CN(C)Cc1ccc(Oc2ccccc2)cc1`, the figure is 115% (active); as for `COc1ccc(N(Cc2cc3ccccc3[nH]c2=O)C(=O)c2cccc(OC)c2)cc1`, -11%; as for `C[C@@H]1CN([C@@H](C)CO)C(=O)c2cccc(NS(=O)(=O)c3ccccc3)c2O[C@@H]1CN(C)S(=O)(=O)c1ccc(F)cc1`, 65%.
`CC(C)NC(=O)Nc1ccc2c(c1)C(=O)N([C@@H](C)CO)C[C@@H](C)[C@H](CN(C)C(=O)NC1CCCCC1)O2`: the inhibition is 30.5%.
Regarding `C[C@@H]1CN([C@H](C)CO)C(=O)c2cc(NS(=O)(=O)c3ccc(F)cc3)ccc2O[C@@H]1CN(C)C(=O)Nc1cccc2ccccc12`, the inhibition was 15.5%.
Turning to `C[C@@H]1CN([C@@H](C)CO)C(=O)c2cc(NS(=O)(=O)c3ccccc3)ccc2O[C@@H]1CN(C)Cc1ccc(C(=O)O)cc1`, the inhibition was 28.2%.
As for `CC[N+]1=C(C)C(C)(C)c2cc(-c3ccccc3)ccc21`, the figure is 123% (active).
Turning to `COc1cc(C(C)=O)ccc1OCC(O)Cn1nc(C)cc1C` (stereo not drawn), the inhibition is 10.2%.
As for `Cc1ccccc1OCC(=O)Nc1cc(-c2nc3ccccc3s2)c(Cl)cc1Cl`, the figure is 6.92%.
Turning to `C[C@H]1CN([C@@H](C)CO)C(=O)c2cccc(NC(=O)CCCCCC(=O)Nc3ccccc3N)c2O[C@@H]1CN(C)S(=O)(=O)c1cn(C)cn1`, the inhibition is 5.62%.
In the case of `C[C@@H]1CN([C@@H](C)CO)C(=O)Cc2cc(NC(=O)Nc3ccccc3)ccc2O[C@@H]1CN(C)S(=O)(=O)c1ccc(F)cc1`, the inhibition was 14.1%.
As for `COc1ccccc1NC(=O)c1ccc(OCC(=O)O)cc1`, the figure is -18.7%; as for `c1ccc2[nH]c(CSc3nc4ccccc4[nH]3)nc2c1`, 6.35%.
Consider `COc1ccc(NC(=O)Nc2cccc3c2O[C@H](CN(C)S(=O)(=O)c2cccs2)[C@H](C)CN([C@@H](C)CO)C3=O)cc1`, for which the inhibition is 34.9%.
Consider `Cc1ccc(S(=O)(=O)N(C)C[C@@H]2Oc3ccc(NS(=O)(=O)c4c(C)noc4C)cc3CC(=O)N([C@H](C)CO)C[C@H]2C)cc1`, for which the inhibition was -13.6%.
The result for `COC(=O)c1c(C)n(CCNc2ccc([N+](=O)[O-])cc2)c2ccc(O)cc12` reads 32.6%; that for `C[C@H](CO)N1C[C@H](C)[C@@H](CN(C)Cc2ccc(C(F)(F)F)cc2)Oc2c(NC(=O)NC3CCCCC3)cccc2C1=O`, 83.9% (active).
Regarding `C[C@@H]1CN([C@H](C)CO)C(=O)Cc2cc(NC(=O)Nc3ccc4c(c3)OCO4)ccc2O[C@@H]1CN(C)Cc1ccc(C(=O)Nc2ccccc2N)cc1`, the inhibition is 96.7% (active).
In the case of `C[C@@H]1CN([C@@H](C)CO)C(=O)c2cc(NS(=O)(=O)c3cccs3)ccc2O[C@@H]1CN(C)S(=O)(=O)c1ccc(F)cc1`, the inhibition is 7.75%.
For `CC(C)(C)c1ccc(OCC(=O)NCc2ccccn2)c(Br)c1`, the inhibition was 43.9%.
Regarding `C[C@H]1CN([C@@H](C)CO)C(=O)c2cccc(NS(=O)(=O)c3cn(C)cn3)c2O[C@@H]1CN(C)C(=O)Nc1ccc(F)cc1`, the inhibition was 7.11%.
For `COc1cc(OC)c(NC(=O)CSc2nnc(-c3ccncc3)n2-c2ccccc2)cc1Cl`, the inhibition was 37.4%.
As for `C[C@@H]1CN([C@H](C)CO)C(=O)c2cccc(NS(=O)(=O)c3cn(C)cn3)c2O[C@@H]1CN(C)Cc1ccc(C(F)(F)F)cc1`, the figure is -20.1%; as for `O=C(CSc1nnc(-c2ccco2)n1-c1ccccc1)Nc1ccc(F)cc1`, 3.32%.
On to `Cc1c(Cl)cccc1NC(=O)Cn1cc(C(=O)c2cccs2)c2ccccc21`, for which the inhibition is 88.1% (active).
As for `COC(=O)c1ccc(C(=O)OC)c(NC(=O)COc2ccc(C)cc2)c1`, the figure is 13.3%; as for `C[C@H](CO)N1C[C@H](C)[C@@H](CN(C)Cc2ccc(Cl)c(Cl)c2)Oc2c(NC(=O)C3CCCCC3)cccc2C1=O`, 102% (active); as for `CC1CCCCC1NC(=O)CSc1nnc(N)s1` (stereo not drawn), 13.1%.

For the origin of these results see PubChem BioAssay AID2330 (Broad Institute, 2010).
